Screening results as filed in PubChem.
HP1b chromo inh: HP1-beta chromodomain-methylated histone interaction inhibition; P83916; AlphaScreen HP1-beta / biotin-H3K9me3 peptide binding; Potency, µM (titrated, usually from 114 µM), for the others: at the top dose activity change, negative = inhibition, usual class: inhibitors; hit rate 0.56% among 390,000; AID 540317; further: nearly all actives have a fitted effect of over 70% in size
Target sequence (P83916 whole entry, looked up): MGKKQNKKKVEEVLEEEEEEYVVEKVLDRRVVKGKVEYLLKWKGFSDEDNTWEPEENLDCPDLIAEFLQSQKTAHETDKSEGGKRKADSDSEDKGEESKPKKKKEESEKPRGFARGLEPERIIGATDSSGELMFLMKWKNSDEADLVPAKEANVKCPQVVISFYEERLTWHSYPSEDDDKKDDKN
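HP1-beta protein (50 nM final) preincubated 30 min at room temperature with biotinylated H3(1-18)K9me3 peptide (50 nM) in PBS pH 7.4, 0.01% Tween-20, then compound added for 30 min. AlphaScreen streptavidin donor/nickel chelate acceptor beads (10 ug/mL final), 30 min dark, luminescence read.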
L3MBTL1 block: blocks human L3MBTL1 | Potency, µM (highest dose often 57.1 µM), without a hit: at the top dose activity, negative = inhibition, most hits filed as inhibitors | AlphaScreen L3MBTL1–H3K9me1 peptide binding | Q9Y468 | hit rate 0.66% among 230,000; further: on the % scale 0 is the no-effect control and ±100 the full control effect; nearly all actives have a fitted effect of over 60% in size
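L3MBTL1 50 nM + b-AHA-H3(1-15)K9me1 75 nM, 30 min RT; compound added, 30 min RT; streptavidin donor/Ni-chelate acceptor beads 10 ug/mL each final, 30 min RT dark; AlphaScreen read.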
G9a block: G9a (human) methyltransferase inhibition; Q96KQ7; G9a H3K9 monomethylation, AlphaScreen, 2 h; Potency, µM (highest dose often 102 µM), for the others: at the highest dose activity, negative = inhibition, actives largely listed as inhibitors; hit rate 8.8% among 350,000; further: on the % scale 0 is the no-effect control and ±100 the full control effect; nearly all actives have a fitted effect of over 75% in size
Target sequence (Q96KQ7 913-1193 limits assumed): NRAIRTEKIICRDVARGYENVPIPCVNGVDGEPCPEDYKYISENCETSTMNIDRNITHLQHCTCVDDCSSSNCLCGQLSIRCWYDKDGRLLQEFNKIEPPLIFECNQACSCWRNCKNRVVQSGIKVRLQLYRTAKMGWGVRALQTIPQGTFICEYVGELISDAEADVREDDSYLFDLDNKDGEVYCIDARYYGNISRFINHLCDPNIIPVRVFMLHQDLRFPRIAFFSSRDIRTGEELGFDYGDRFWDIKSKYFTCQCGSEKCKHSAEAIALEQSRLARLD
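Chemiluminescent proximity detection of H3K9 monomethylation, read after 10 min bead incubation in the dark. Reaction: 20 nM G9a, 500 nM biotin-H3K9 peptide, 20 uM SAM cofactor, 2 h, room temperature, following 15 min enzyme-compound preincubation.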
JMJD2A Tudor: JMJD2A Tudor domain (human) inhibition; AlphaScreen JMJD2A-Tudor / H3K4me3 peptide binding; hit rate 4.4% among 390,000; Potency, µM (highest dose often 114 µM), for the others: at the top dose activity change, negative = inhibition, usual class: inhibitors; O75164; further: on the % scale 0 is the no-effect control and ±100 the full control effect; nearly all actives have a fitted effect of over 50% in size
BAZ2B inh: inhibitors of human BAZ2B bromodomain | Q9UIF8 | Potency, µM (top dose mostly 114 µM), for inactives: top-dose activity change, negative = inhibition, usual class: inhibitors | hit rate 4.4% among 360,000 | AID 504333 | AlphaScreen BAZ2B-H3K14Ac peptide displacement; further: on the % scale 0 is the no-effect control and ±100 the full control effect; nearly all actives have a fitted effect of over 60% in size
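AlphaScreen luminescence quantifies BAZ2B engagement of H3K14Ac peptide; the protein and biotinylated peptide are both at 50 nM final, buffer PBS pH 7.4 with 0.01% Tween-20, all steps at room temperature.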
Sfp PPTase inh: Sfp phosphopantetheinyl transferase inhibition; Q9F4F7; Biochemical Sfp PPTase activity, qHTS; Potency, µM, for inactives: largest response in the series, negative = inhibition, usual class: inhibitors; hit rate 3.5% among 310,000; AID 1490;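 further: the enzyme is Sfp with the accession as filed and its product quenches rhodamine fluorescence; 0% = enzyme reaction without inhibitor and -100% = no enzyme wells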
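With Hepes-Na pH 7.6 buffer containing 10 mM MgCl2, Sfp (15 nM) modified BHQ-2-YbbR (12.5 uM) using rhodamine-CoA (5 uM). Two reads 30 minutes apart at 525/598 nm yielded each well's rate.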
Active calls of the source: *; [ ] = remark or other dose. This is a sample that favours compounds with a hit; in the whole collection about 12% have one here. The call rests on the fitted dose curve; in most records, active means well fitted curve in the direction sought with a large enough effect; inconclusive means small, poorly fitted or top-dose-only effect, or another doubt; inactive means no such curve, though single readings can be large; an effect the other way counts as inactive or inconclusive. Potency means the concentration at half of the fitted maximal effect.

How did CN1CCN(c2ccccc2NC(=O)c2ccc(N3CCOCC3)c([N+](=O)[O-])c2)CC1 do in these assays?
HP1b chromo inh: inconclusive; G9a block: inconclusive; JMJD2A Tudor: inconclusive; BAZ2B inh: -29%; Sfp PPTase inh: -7%

Results for COc1ccc(NC(C)=O)c([N+](=O)[O-])c1[N+](=O)[O-] ?
HP1b chromo inh: 8%; JMJD2A Tudor: -17%

Results for CCN1CCN(c2cc(C)c3cc(NC(=S)N4CC(C)CC(C)C4)ccc3n2)CC1 (stereo not given) ?
HP1b chromo inh: 1%; G9a block: 35µM*; JMJD2A Tudor: -35%; BAZ2B inh: inconclusive; Sfp PPTase inh: 0%

Results for O=C(NNC(=S)NC(=O)c1ccccc1[N+](=O)[O-])c1ccc(Cl)cc1Cl ?
HP1b chromo inh: 5%; L3MBTL1 block: 13%; G9a block: 18µM*; JMJD2A Tudor: -6%; BAZ2B inh: 3%; Sfp PPTase inh: 24%

What do the screens show for `Nc1cc(N)c(OCC(F)(F)F)cc1OCC(F)(F)F`?
HP1b chromo inh: inconclusive; L3MBTL1 block: inconclusive; G9a block: 50µM*; JMJD2A Tudor: inconclusive; BAZ2B inh: inconclusive; Sfp PPTase inh: inconclusive

How did CCOc1ccc(-c2cnc(NCc3cccc4ccccc34)n2CCOC)cc1 do in these assays?
HP1b chromo inh: inconclusive; L3MBTL1 block: -12%; JMJD2A Tudor: 14µM*; BAZ2B inh: 40µM*; Sfp PPTase inh: 56µM*

How did COc1ccc(N2CCN(C(c3ccccc3OC)c3nnnn3C3CCCC3)CC2)cc1 (stereo not given) do in these assays?
HP1b chromo inh: inconclusive; L3MBTL1 block: -25%; G9a block: 16µM*; JMJD2A Tudor: 56µM*; BAZ2B inh: 45µM*; Sfp PPTase inh: 4%

What do the screens show for `O=c1[nH]c(CSc2nnc(Cc3ccccc3)o2)nc2ccccc12`?
HP1b chromo inh: 30%; G9a block: inconclusive; JMJD2A Tudor: 0%; BAZ2B inh: -3%; Sfp PPTase inh: -13%

How did COc1cc(SC)ccc1C(=O)N1CCN(c2ccc(O)cc2)CC1 do in these assays?
HP1b chromo inh: inconclusive; L3MBTL1 block: -16%; G9a block: 16µM*; JMJD2A Tudor: inconclusive; Sfp PPTase inh: 56µM*

What do the screens show for `C=CCc1ccc(OCCn2cncn2)c(OC)c1`?
HP1b chromo inh: 34%; L3MBTL1 block: 9%; G9a block: -16%; JMJD2A Tudor: 6%; BAZ2B inh: 10%; Sfp PPTase inh: 20%

What do the screens show for `O=C(N/N=C/c1ccc(Cl)cc1Cl)c1ccncc1`?
HP1b chromo inh: 25%; L3MBTL1 block: -5%; JMJD2A Tudor: -16%; BAZ2B inh: inconclusive; Sfp PPTase inh: inconclusive

Results for O=C(Nc1ccccc1N1CCCC1)C1CCN(S(=O)(=O)c2cccc(C(F)(F)F)c2)CC1 ?
HP1b chromo inh: 43%; L3MBTL1 block: -6%; G9a block: 14µM*; JMJD2A Tudor: inconclusive; BAZ2B inh: inconclusive

How did CCC(=O)Nc1ccc(Cl)c(NC(=S)NC(C)=O)c1 do in these assays?
HP1b chromo inh: 8%; L3MBTL1 block: 3%; G9a block: 28µM*; JMJD2A Tudor: 0%; BAZ2B inh: -8%; Sfp PPTase inh: -26%

Results for CN(C)/N=C/c1c(O)ccc2ccccc12 ?
HP1b chromo inh: inconclusive; G9a block: 10µM*; JMJD2A Tudor: 56µM*; BAZ2B inh: 45µM*; Sfp PPTase inh: -4%

Results for O=C(NCc1nnc(SCC(=O)N2CCCC2)o1)c1c(F)cccc1F ?
HP1b chromo inh: 26%; G9a block: 45%; JMJD2A Tudor: 4%; BAZ2B inh: 0%; Sfp PPTase inh: 9%

How did CN(CC(=O)Nc1ccc(Cl)c(C(F)(F)F)c1)C(=O)Cn1cc([N+](=O)[O-])ccc1=O do in these assays?
HP1b chromo inh: 15%; L3MBTL1 block: -1%; G9a block: 6.3µM*; JMJD2A Tudor: -22%; BAZ2B inh: -10%

What do the screens show for `Oc1ccc(N2CCN(Cc3c(-c4ccccc4)nc4ccccn34)CC2)cc1`?
HP1b chromo inh: inconclusive; G9a block: 10µM*; JMJD2A Tudor: 14µM*; BAZ2B inh: inconclusive; Sfp PPTase inh: 25µM*

How did COc1ccccc1C(=O)COC(=O)c1cc(=O)[nH]c2ccccc12 do in these assays?
HP1b chromo inh: 33%; L3MBTL1 block: 1%; G9a block: inconclusive; JMJD2A Tudor: -7%; BAZ2B inh: 3%

What do the screens show for `CCCCN=C1NN=C(c2ccc3c(c2)OCCO3)CS1`?
HP1b chromo inh: 18%; G9a block: 45µM*; JMJD2A Tudor: -35%; Sfp PPTase inh: 40µM*

Results for O=C(O)CCC(=O)NNC(=O)COc1cccc(Cl)c1 ?
HP1b chromo inh: 13%[57 µM]; L3MBTL1 block: 7%; G9a block: -27%; JMJD2A Tudor: -11%; BAZ2B inh: -5%; Sfp PPTase inh: 6%

What do the screens show for `COc1ccc(OC)c(C(=O)NC(CC(N)=O)c2ccc(NCc3ccc(F)c(F)c3)c([N+](=O)[O-])c2)c1` (stereo not given)?
HP1b chromo inh: -11%; L3MBTL1 block: -12%; G9a block: 89µM*; JMJD2A Tudor: inconclusive; BAZ2B inh: 45µM*; Sfp PPTase inh: -7%

What do the screens show for `Cc1[nH]c(=O)[nH]c(=O)c1/C=N/NC(=O)[C@H](C)N`?
HP1b chromo inh: 33%; L3MBTL1 block: inconclusive; G9a block: inconclusive; JMJD2A Tudor: 56µM*; BAZ2B inh: 50µM*; Sfp PPTase inh: 50µM*

Results for CCOc1cccc(C2c3c(oc4ccccc4c3=O)C(=O)N2c2nc(C)c(C(=O)OC)s2)c1 (stereo not given) ?
HP1b chromo inh: 8%; G9a block: -12%[59 µM]; JMJD2A Tudor: -19%; BAZ2B inh: inconclusive

What do the screens show for `COc1ccc(OC)c(NC(=O)c2nc(SCc3ccccc3F)ncc2Cl)c1`?
HP1b chromo inh: 53%; G9a block: 17%[59 µM]; JMJD2A Tudor: -24%; BAZ2B inh: -14%

How did CCc1ccc(NC(=O)CSc2nc(=O)n(Cc3ccncc3)c3c2CCC3)cc1 do in these assays?
HP1b chromo inh: 23%; G9a block: 8%[59 µM]; JMJD2A Tudor: 9%; BAZ2B inh: 1%

What do the screens show for `CCOC(=O)C1(CCOc2ccccc2)CCN(CC(O)CO)CC1` (stereo not given)?
HP1b chromo inh: 23%; L3MBTL1 block: 2%; G9a block: -15%; JMJD2A Tudor: -5%; BAZ2B inh: -32%; Sfp PPTase inh: 16%

Results for COc1cc(C(=O)CCN2CCC(c3ccccc3)C2)cc(OC)c1OC (stereo not given) ?
HP1b chromo inh: 24%; L3MBTL1 block: 7%; G9a block: 3.5µM*; JMJD2A Tudor: -29%; BAZ2B inh: -33%; Sfp PPTase inh: -17%

How did O=C(CNC(=O)c1sc2ccccc2c1Cl)NC1CC1 do in these assays?
HP1b chromo inh: 16%; G9a block: -15%; JMJD2A Tudor: -5%; BAZ2B inh: -1%; Sfp PPTase inh: 12%
